Results filed as inconclusive are left out. Where a call stands in place of a potency, no number is given. The source made the active and inactive calls. Unless noted, calls follow the shape of the full dose curve.
Legend:
[1] = Nuclear factor erythroid 2-related factor 2/antioxidant responsive element (Nrf2/ARE) small molecule agonists: qHTS cell viability counter screen in human keratinocytes (AID 1919968; active = well fitted curve in the direction sought with a large enough effect in the repeat runs; an effect the other way counts as inactive or inconclusive; also: nearly all actives have a fitted effect of over 55% in size; also: potency is read from the fitted curve at half-maximal effect)
How it was run: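 KeratinoSens HaCaT cells, 1,500/well, preincubated 5 h, then exposed to compounds in DMSO for 23 h at 37 C/5% CO2. Viability read as CellTiter-Fluor fluorescence after 1 h, in the same wells as the ARE-luciferase read.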

[2] = Nuclear factor erythroid 2-related factor 2/antioxidant responsive element (Nrf2/ARE) small molecule agonists: luciferase reporter gene qHTS assay in human keratinocytes (AID 1919969); also: nearly all actives have a fitted effect of over 35% in size
[3] = biological target: Gonadotropin-releasing hormone receptor (Homo sapiens) (UniProt P30968); assay: Human gonadotropin-releasing hormone receptor (GnRHR) small molecule agonists, calcium flux assay in GnRHR-HEK293 cells (AID 1920063); also: nearly all actives have a fitted effect of over 35% in size
How it was run: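 HEK293 cells stably expressing human GnRHR were dye-loaded for 1 h at 37 C. Compound was added in agonist mode and fluorescence (Ex/Em 480/540) recorded kinetically for 3 min. Fifteen concentrations, triplicates.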

[4] = biological target: KiSS-1 receptor (Homo sapiens) (UniProt Q969F8); assay: Human kisspeptin (KISS1R) small molecule agonists, calcium flux assay in KISS1R-HEK293 cells (AID 1920064; active = well fitted curve in the direction sought with a large enough effect in the repeat runs; an effect the other way counts as inactive or inconclusive)
How it was run: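 HEK293 cells stably expressing human KISS1R were loaded with calcium dye for 1 h at 37 C, then given compound; fluorescence (Ex/Em 480/540) was read kinetically for 3 min. Fifteen concentrations, triplicate.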

[5] = G protein-coupled receptor (GPCR) small molecule agonists, calcium flux assay: HEK293 wild type cell line counter screen (AID 1920065)
How it was run: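 Wild-type HEK293 cells plated 18 h, loaded with calcium dye 1 h at 37 C, then compounds added in agonist mode (ATP as positive control). Kinetic fluorescence Ex/Em 480/540 recorded 3 min at 1 sec intervals; 15 concentrations, triplicate.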

[6] = p53 small molecule agonists, cell-based qHTS assay with human liver microsomes (AID 1963577);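 also: p53 response element beta-lactamase reporter cells with liver microsomes plus NADPH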
How it was run: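 p53RE-bla cells; 5 h settle, 37 C/5% CO2; cpd + HLM 0.5 mg/mL + NADPH 0.5 mg/mL (final); 16 h 37 C; LiveBLAzer 2 h RT dark; fluorescence readout.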

[7] = p53 small molecule agonists, cell-based qHTS assay with rat liver microsomes (AID 1963578)
How it was run: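 Rat liver microsome activation: microsomes 0.5 mg/mL, NADPH 0.5 mg/mL final; p53RE-bla cells, 16 h 37 C; LiveBLAzer readout, 2 h RT dark.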

[8] = p53 small molecule agonists, cell-based qHTS assay with human liver microsomes: qHTS cell viability counter screen (AID 1963579); also: nearly all actives have a fitted effect of over 45% in size
How it was run: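 Luminescent CellTiter-Glo read-out, 30 min at room temperature, gauged cytotoxicity in p53RE-bla cells exposed 16 h at 37 C to DMSO-dissolved compounds with metabolic activation by human liver microsomes and NADPH, each 0.5 mg/mL final.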

[9] = p53 small molecule agonists, cell-based qHTS assay with rat liver microsomes: qHTS cell viability counter screen (AID 1963580); also: nearly all actives have a fitted effect of over 45% in size
How it was run: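 p53RE-bla HCT-116 cells were exposed 16 h at 37 C to compounds with rat liver microsomes (0.5 mg/mL) and NADPH (0.5 mg/mL). Viability was measured in the same wells as ATP content by CellTiter-Glo luminescence.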

[10] = p53 small molecule agonists, cell-based qHTS assay: qHTS cell viability counter screen (AID 1963581); also: nearly all actives have a fitted effect of over 45% in size
How it was run: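 p53RE-bla HCT-116 cells, compounds added 5 h after plating and incubated 16 h at 37 C. Cytotoxicity measured in the same wells as intracellular ATP by CellTiter-Glo luminescence after 30 min at room temperature.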

[11] = p53 small molecule agonists, cell-based qHTS assay (AID 1963582; active = well fitted activation curve with a large enough effect in the signal ratio in the repeat runs, not every such curve was filed as active; the % refers to the signal ratio)
How it was run: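 p53RE-bla reporter cells, compounds added in DMSO after 5 h plating, incubated 16 h at 37 C. Beta-lactamase read via 2 h room-temperature LiveBLAzer B/G FRET substrate, fluorescence intensity.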

[12] = biological target: 5-hydroxytryptamine receptor 2A (Homo sapiens) (UniProt P28223); assay: 5-hydroxytryptamine receptor 2A (HTR2A) small molecule antagonists, cell-based qHTS assay (AID 1963586); also: nearly all actives have a fitted effect of over 45% in size
How it was run: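 Antagonist-mode intracellular calcium assay: DOI (4 nM) added after 5 min compound pre-incubation at room temperature to dye-loaded HTR2A-CHO cells. Fluorescence followed for 3 min, sampled every second.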

[13] = biological target: 5-hydroxytryptamine receptor 2A (Homo sapiens) (UniProt P28223); assay: 5-hydroxytryptamine receptor 2A (HTR2A) small molecule agonists, cell-based qHTS assay (AID 1963587); also: nearly all actives have a fitted effect of over 30% in size
How it was run: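 CHO cells stably expressing human HTR2A, plated 18 h, loaded with calcium dye 1 h at 37 C. Agonist mode: compounds added and intracellular calcium fluorescence recorded kinetically for 2 min at 1 sec intervals.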

[14] = biological target: Muscarinic acetylcholine receptor M1 (Homo sapiens) (UniProt P11229); assay: Cholinergic receptor muscarinic 1 (CHRM1) small molecule antagonists, cell-based qHTS assay (AID 1963588); also: nearly all actives have a fitted effect of over 40% in size
How it was run: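 CHRM1-CHO calcium-flux assay, antagonist mode. Cells were seeded 18 h, dye-loaded 1 h at 37 C and given compound for 5 min at RT, then acetylcholine was added at 50nM. FDSS fluorescence was read 3 min; 15 concentrations, three runs.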

[15] = biological target: Muscarinic acetylcholine receptor M1 (Homo sapiens) (UniProt P11229); assay: Cholinergic receptor muscarinic 1 (CHRM1) small molecule agonists, cell-based qHTS assay (AID 1963589); also: nearly all actives have a fitted effect of over 35% in size
How it was run: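 CHO cells stably expressing human CHRM1 were loaded with calcium dye for 1 h at 37 C, then compound was added in agonist mode. Intracellular calcium fluorescence was followed kinetically at 1 s intervals. Fifteen concentrations were tested in three independent runs.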

[16] = cAMP Responsive Elements (CRE) small molecule agonists, cell-based qHTS assay (AID 1963590)
How it was run: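 CRE-bla HEK 293T cells, 2,000/well in DMEM with 10% dialyzed FBS and 25 mM HEPES, pre-incubated 18 h at 37 C, then exposed to compound 3 h at 37 C. Beta-lactamase reporter read with LiveBLAzer B/G FRET substrate after 2 h at room temperature.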

[17] = cAMP Responsive Elements (CRE) small molecule antagonists, cell-based qHTS assay (AID 1963591; active = well fitted inhibition curve with a large enough effect in the signal ratio in the repeat runs, not every such curve was filed as active; the % refers to the signal ratio)
How it was run: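 CRE-bla HEK293T cells plated 18 h, then given compound plus NKH477 at 0.25 uM final for 3 h at 37C. Beta-lactamase reporter read with LiveBLAzer B/G FRET substrate after 2 h at room temperature.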

[18] = biological target: Beta-2 adrenergic receptor (Homo sapiens) (UniProt P07550); assay: Adrenergic beta2 receptor (ADRB2) small molecule antagonists, cell-based qHTS assay (AID 1963592); also: series mostly up to about 92 µM; nearly all actives have a fitted effect of over 50% in size
How it was run: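 Cells (CHO, stable ADRB2 overexpression) incubated 18-20hr at 37C; compounds added from DMSO; agonist mix (1nM isoproterenol, 100uM IBMX, 25uM Ro-20-1724) added; 0.5hr RT; d2-cAMP and anti-cAMP-cryptate added; 1hr RT; 665/615 nm read.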

[19] = biological target: Beta-2 adrenergic receptor (Homo sapiens) (UniProt P07550); assay: Adrenergic beta2 receptor (ADRB2) small molecule agonists, cell-based qHTS assay (AID 1963593);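 also: CHO cells stably overexpressing human ADRB2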
How it was run: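 CHO cells stably over-expressing ADRB2 were plated overnight at 37C, then dosed with compounds plus a stimulation mix containing 100uM IBMX and 25uM Ro-20-1724 for 0.5hr at room temperature. cAMP was measured by HTRF competition, 1hr.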

[20] = biological target: D(2) dopamine receptor (Homo sapiens) (UniProt P14416); assay: Dopamine D2 receptor (DRD2) small molecule agonists, cell-based qHTS assay (AID 1963594); also: nearly all actives have a fitted effect of over 35% in size
How it was run: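 HEK293 cells stably expressing human DRD2, pre-treated with PDE inhibitor Ro20-1724 (0.1 mM final) and compound 10 min at room temperature, then stimulated with NKH477 (200nM […]) for 30 min. cAMP read by HTRF (665/620 nm).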

Chain of Muscarinic acetylcholine receptor M1 (Homo sapiens) (P11229 whole entry, looked up): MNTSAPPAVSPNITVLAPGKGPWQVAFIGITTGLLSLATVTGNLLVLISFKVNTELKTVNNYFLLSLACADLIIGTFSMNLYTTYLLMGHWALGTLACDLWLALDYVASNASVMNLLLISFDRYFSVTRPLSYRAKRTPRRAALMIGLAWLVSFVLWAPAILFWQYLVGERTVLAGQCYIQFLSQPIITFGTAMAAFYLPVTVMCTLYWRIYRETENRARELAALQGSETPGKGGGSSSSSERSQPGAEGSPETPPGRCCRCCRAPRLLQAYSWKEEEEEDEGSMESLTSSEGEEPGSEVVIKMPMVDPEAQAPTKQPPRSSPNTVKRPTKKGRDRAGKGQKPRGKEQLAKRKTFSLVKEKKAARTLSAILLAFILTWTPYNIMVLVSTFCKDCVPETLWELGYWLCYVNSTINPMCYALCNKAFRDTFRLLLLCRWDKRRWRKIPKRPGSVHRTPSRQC
Chain of Beta-2 adrenergic receptor (Homo sapiens) (P07550 whole entry, looked up): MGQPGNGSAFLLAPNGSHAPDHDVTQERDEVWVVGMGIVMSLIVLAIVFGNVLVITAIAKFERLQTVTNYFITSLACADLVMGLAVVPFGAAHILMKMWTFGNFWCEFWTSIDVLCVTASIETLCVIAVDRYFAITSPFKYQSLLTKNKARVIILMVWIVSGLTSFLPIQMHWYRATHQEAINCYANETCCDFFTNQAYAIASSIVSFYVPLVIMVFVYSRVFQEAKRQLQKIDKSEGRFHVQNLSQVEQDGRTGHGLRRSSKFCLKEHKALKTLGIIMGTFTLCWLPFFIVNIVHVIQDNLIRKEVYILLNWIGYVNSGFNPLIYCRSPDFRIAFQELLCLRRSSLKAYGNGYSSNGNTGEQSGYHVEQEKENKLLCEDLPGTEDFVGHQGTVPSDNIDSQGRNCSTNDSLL
Chain of KiSS-1 receptor (Homo sapiens) (Q969F8 whole entry, looked up): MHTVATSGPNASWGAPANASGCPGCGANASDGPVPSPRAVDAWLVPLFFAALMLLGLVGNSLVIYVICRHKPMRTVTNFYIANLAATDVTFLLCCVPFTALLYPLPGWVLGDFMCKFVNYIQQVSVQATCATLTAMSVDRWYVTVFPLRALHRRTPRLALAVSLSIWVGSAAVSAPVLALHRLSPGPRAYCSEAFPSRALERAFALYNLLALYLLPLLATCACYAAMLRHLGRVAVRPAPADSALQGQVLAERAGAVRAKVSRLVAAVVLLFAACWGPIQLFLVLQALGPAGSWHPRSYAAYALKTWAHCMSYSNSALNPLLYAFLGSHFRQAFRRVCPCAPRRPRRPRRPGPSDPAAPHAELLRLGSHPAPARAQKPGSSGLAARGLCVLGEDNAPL
Chain of D(2) dopamine receptor (Homo sapiens) (P14416 whole entry, looked up): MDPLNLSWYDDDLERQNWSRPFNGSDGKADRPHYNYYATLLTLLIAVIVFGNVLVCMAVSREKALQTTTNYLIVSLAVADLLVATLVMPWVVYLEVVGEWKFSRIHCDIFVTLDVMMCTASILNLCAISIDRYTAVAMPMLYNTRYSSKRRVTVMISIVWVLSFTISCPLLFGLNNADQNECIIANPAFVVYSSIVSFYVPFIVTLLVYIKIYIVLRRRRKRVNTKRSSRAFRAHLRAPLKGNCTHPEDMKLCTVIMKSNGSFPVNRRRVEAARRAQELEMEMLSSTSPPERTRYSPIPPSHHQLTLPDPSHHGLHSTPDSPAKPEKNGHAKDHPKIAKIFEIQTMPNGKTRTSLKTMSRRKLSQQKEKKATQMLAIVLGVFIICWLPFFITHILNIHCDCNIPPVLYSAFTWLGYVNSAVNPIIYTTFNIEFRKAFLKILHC
Chain of 5-hydroxytryptamine receptor 2A (Homo sapiens) (P28223 whole entry, looked up): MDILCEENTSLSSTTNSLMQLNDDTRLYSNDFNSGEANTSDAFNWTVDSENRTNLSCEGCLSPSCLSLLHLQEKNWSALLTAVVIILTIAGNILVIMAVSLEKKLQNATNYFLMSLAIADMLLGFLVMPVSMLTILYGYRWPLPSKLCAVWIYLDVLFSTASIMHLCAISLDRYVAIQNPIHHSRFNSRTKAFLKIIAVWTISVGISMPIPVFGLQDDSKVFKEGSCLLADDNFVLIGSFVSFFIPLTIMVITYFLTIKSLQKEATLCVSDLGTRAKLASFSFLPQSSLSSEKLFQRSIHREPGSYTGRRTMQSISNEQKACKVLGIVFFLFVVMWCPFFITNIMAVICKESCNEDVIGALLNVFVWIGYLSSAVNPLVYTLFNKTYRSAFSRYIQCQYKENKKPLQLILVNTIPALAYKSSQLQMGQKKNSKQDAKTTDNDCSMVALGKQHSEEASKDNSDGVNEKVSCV
Chain of Gonadotropin-releasing hormone receptor (Homo sapiens) (P30968 whole entry, looked up): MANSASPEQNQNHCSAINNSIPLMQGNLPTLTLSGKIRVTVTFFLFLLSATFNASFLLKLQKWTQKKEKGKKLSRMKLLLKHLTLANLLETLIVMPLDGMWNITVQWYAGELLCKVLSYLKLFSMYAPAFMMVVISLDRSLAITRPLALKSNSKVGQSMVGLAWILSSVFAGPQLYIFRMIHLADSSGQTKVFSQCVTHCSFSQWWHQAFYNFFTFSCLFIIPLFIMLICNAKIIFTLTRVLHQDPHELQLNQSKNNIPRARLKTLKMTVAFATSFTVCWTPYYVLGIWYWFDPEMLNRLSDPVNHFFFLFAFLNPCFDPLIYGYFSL

Compound	Potency [1]	Potency [2]	Potency [3]	Potency [4]	Potency [5]	Potency [6]	Potency [7]	Potency [8]	Potency [9]	Potency [10]	Potency [11]	Potency [12]	Potency [13]	Potency [14]	Potency [15]	Potency [16]	Potency [17]	Potency [18]	Potency [19]	Potency [20]
O=S(=O)(O)CO	inactive	inactive	inactive	inactive	inactive	inactive	inactive	inactive	inactive	inactive	inactive	inactive	inactive	inactive	inactive	inactive	inactive	inactive	inactive	inactive
COc1ccc2cc3[n+](cc2c1OC)CCc1cc2c(cc1-3)OCO2	4.22 µM (active)	inactive	inactive	inactive	inactive	inactive	inactive	inactive	inactive	inactive										
O=C[O][Al]([O]C=O)[O]C=O	inactive	inactive	inactive	inactive	inactive	inactive	inactive	inactive	inactive	inactive	inactive	inactive	inactive	inactive	inactive	inactive	inactive	inactive	inactive	inactive
COc1ccc2c(c1)CCCC2=O	inactive	inactive	inactive	inactive	inactive	inactive	inactive	inactive	inactive	inactive	inactive	inactive	inactive	inactive	inactive	inactive	inactive	inactive	inactive	
Cc1sccc1Br	inactive	inactive	inactive	inactive	inactive	inactive	inactive	inactive	inactive	inactive	inactive	inactive	inactive	inactive	inactive	inactive	inactive	inactive	inactive	inactive
O=C(O)CCc1ccccc1	inactive	inactive	inactive	inactive	inactive	inactive	inactive	inactive	inactive	inactive	inactive	inactive	inactive	inactive	inactive	inactive	inactive	inactive	inactive	inactive
NC(=O)c1ccc(N)cc1	inactive	inactive	inactive	inactive	inactive	inactive	inactive	inactive	inactive	inactive	inactive	inactive	inactive	inactive	inactive	inactive	inactive	inactive	inactive	inactive
C1CN(CCOCCN2CCOCC2)CCO1	inactive	inactive	inactive	inactive	inactive	inactive	inactive	inactive	inactive	inactive	inactive	inactive	inactive	inactive	inactive	inactive	inactive	inactive	inactive	inactive
Cc1ccc(C(=O)Nc2ccc(S(=O)(=O)O)c3cc(S(=O)(=O)O)cc(S(=O)(=O)O)c23)cc1NC(=O)c1cccc(NC(=O)Nc2cccc(C(=O)Nc3cc(C(=O)Nc4ccc(S(=O)(=O)O)c5cc(S(=O)(=O)O)cc(S(=O)(=O)O)c45)ccc3C)c2)c1	inactive	inactive	inactive	inactive	inactive	inactive	inactive	inactive	inactive	inactive	inactive	inactive	inactive	inactive	inactive	inactive	inactive	inactive	inactive	inactive
CC(C)=CCC/C(C)=C/C#N	inactive	inactive	inactive	inactive	inactive	inactive	inactive	inactive	inactive	inactive	inactive	inactive	inactive	inactive	inactive	inactive	inactive	inactive	inactive	inactive
C=CCc1cc(OC)c(O)c(C(=O)NCCO)c1	inactive	inactive	inactive	inactive	inactive	inactive	inactive	inactive	inactive	inactive	inactive	inactive	inactive	inactive	inactive	inactive	inactive	inactive	inactive	inactive
O=[N+]([O-])c1ccc(F)cc1F	inactive	inactive	inactive	inactive	inactive	inactive	inactive	inactive	inactive	inactive	inactive	inactive	inactive	inactive	inactive	inactive	inactive	inactive	inactive	inactive
FC(F)(F)C(Cl)(Cl)Cl	inactive	inactive	inactive	inactive	inactive	inactive	inactive	inactive	inactive	inactive	inactive	inactive	inactive	inactive	inactive	inactive	inactive	inactive	inactive	inactive
CCOC(=O)O[C@]1(C(=O)OCCl)CC[C@H]2[C@@H]3CCC4=CC(=O)C=C[C@]4(C)[C@H]3[C@@H](O)C[C@@]21C	inactive	inactive	inactive	inactive	inactive	inactive	inactive	inactive	inactive	inactive	inactive	inactive	inactive	inactive	inactive	inactive	inactive	inactive	inactive	inactive
Cc1ccc2ccccc2c1[N+](=O)[O-]	inactive	inactive	inactive	inactive	inactive	inactive	inactive	inactive	inactive	inactive	inactive	inactive	inactive	inactive	inactive	inactive	inactive	inactive	inactive	inactive
CC(C=O)c1ccccc1 (centres undefined)	inactive	inactive	inactive	inactive	inactive	inactive	inactive	inactive	inactive	inactive	inactive	inactive	inactive	inactive	inactive	inactive	inactive	inactive	inactive	inactive
CC(=O)N(c1onc(C)c1C)S(=O)(=O)c1ccc(N)cc1	inactive	inactive	inactive	inactive	inactive	inactive	inactive	inactive	inactive	inactive	inactive	inactive	inactive	inactive	inactive	inactive	inactive	inactive	inactive	inactive
O=C(O)CNC(=O)c1ccc(CO)o1	inactive	inactive	inactive	inactive	inactive	inactive	inactive	inactive	inactive	inactive	inactive	inactive	inactive	inactive	inactive	inactive	inactive	inactive	inactive	inactive
CC(C)CCCC(C)CCO (centres undefined)	inactive	inactive	inactive	inactive	inactive	inactive	inactive	inactive	inactive	inactive	inactive	inactive	inactive	inactive	inactive	inactive	inactive	inactive	inactive	inactive
CC(C)(C)OC=O	inactive	inactive	inactive	inactive	inactive	inactive	inactive	inactive	inactive	inactive	inactive	inactive	inactive	inactive	inactive	inactive	inactive	inactive	inactive	inactive
O=C1CCC(=O)N1	inactive	inactive	inactive	inactive	inactive	inactive	inactive	inactive	inactive	inactive	inactive	inactive	inactive	inactive	inactive	inactive	inactive	inactive	inactive	inactive
CC(=O)Nc1ccc(N=Nc2cc(C)ccc2O)cc1	inactive	inactive	inactive	inactive	inactive	inactive	inactive	inactive	inactive	inactive	inactive	inactive	inactive	inactive	inactive	inactive	inactive	inactive	inactive	inactive
C=C1[C@H]2CC[C@@H]3[C@H]2C(C)(C)CCC[C@]13C	inactive	inactive	inactive	inactive	inactive	inactive	inactive	inactive	inactive	inactive	inactive	inactive	inactive	inactive	inactive	inactive	inactive	inactive	inactive	inactive
CNCCO	inactive	inactive	inactive	inactive	inactive	inactive	inactive	inactive	inactive	inactive	inactive	inactive	inactive	inactive	inactive	inactive	inactive	inactive	inactive	inactive
CC(=O)c1cc(C)oc1C	inactive	inactive	inactive	inactive	inactive	inactive	inactive	inactive	inactive	inactive	inactive	inactive	inactive	inactive	inactive	inactive	inactive	inactive	inactive	inactive
CO[Si](OC)(OC)c1ccccc1	inactive	inactive	inactive	inactive	inactive	inactive	inactive	inactive	inactive	inactive	inactive	inactive	inactive	inactive	inactive	inactive	inactive	inactive	inactive	inactive
CCC1CCCCC1	inactive	inactive	inactive	inactive	inactive	inactive	inactive	inactive	inactive	inactive	inactive	inactive	inactive	inactive	inactive	inactive	inactive	inactive	inactive	inactive
O=C1OC[C@H](Cc2cccc(O)c2)[C@H]1Cc1cccc(O)c1	inactive	inactive	inactive	inactive	inactive	inactive	inactive	inactive	inactive	inactive	inactive	inactive	inactive	inactive	inactive	inactive	inactive	inactive	inactive	inactive

From PubChem BioAssay (Tox21)
